Source: the antibiotic and cytotoxicity screens of Wong et al. (2023)
The whole screen tested about 39,000 compounds, of which about 3,300 (8.5%) were called active. For the sample, actives were picked, then their nearest neighbours and some compounds at random.

system: HepG2; assay: cytotoxicity call (relative viability < 0.9); conditions: 10 µM

Row | Compound | cytotoxicity call
1 | C[C@@]12NC(=O)CN1CCc1ccccc12 | inactive
2 | Clc1nc(N2CCNCC2)c2[nH]cnc2n1 | inactive
3 | C1COC2(CN1)CNC2 | inactive
4 | COCCCNC(=O)[C@]1(Cc2ccccc2N=[N+]=[N-])N=C(c2ccc(OCCCO)cc2)O[C@@H]1c1ccccc1N=[N+]=[N-] | inactive
5 | COC(=O)[C@H]1[C@H](CO)[C@H]2Cn3c(cccc3=O)[C@@H]1N2C(=O)C1CC1 | inactive
6 | O=[N+]([O-])c1cc([As](=O)(O)O)ccc1O | inactive
7 | ClC(Cl)=C(c1ccc(Cl)cc1)c1ccc(Cl)cc1 | inactive
8 | C[C@]12CC[C@](C)(O1)[C@H](C(=O)O)[C@@H]2C(=O)O | inactive
9 | CN1CCC2(C)c3cc(O)ccc3N(C)C12.O=C(O)C=CC(=O)O (configuration not stated) | active
10 | C#CC1(O)CCC2C3CCC4=CC(=O)CCC4(C)C3CCC21C (configuration not stated) | active
11 | O=C(O)C[C@H]1CC[C@@H]2NC[C@H](O)COC[C@H]2O1 | inactive
12 | CCN1C[C@H]2C[C@H](C(=O)NCC3CC3)[C@@H](C1)O2 | inactive
13 | C[C@@H]1[C@H](O)[C@@H](C)/C=C\C=C/CC\C=C/C=C\C=C/C=C\[C@@H](O[C@@H]2O[C@H](C)[C@@H](O)[C@H](N)[C@@H]2O)C[C@@H]2O[C@](O)(C[C@@H](O)[C@H](O)CC[C@@H](O)C[C@@H](O)C[C@@H](O)CC(=O)O[C@H]1C)C[C@H](O)[C@H]2C(=O)O | inactive
14 | CC(C)=CCCC1(C)C=Cc2c(O)c3c(c(CC=C(C)C)c2O1)OC12C(=CC4CC1C(C)(C)OC2(CC=C(C)C(=O)O)C4=O)C3=O (configuration not stated) | active
15 | NCCc1ccc(C(=O)c2ccccc2)cc1 | inactive
16 | CC(=O)Oc1ccc(C=Cc2cc(OC(C)=O)cc(OC(C)=O)c2)cc1 | inactive
17 | O=C(O)CN1C[C@@H]2C(NC(=O)c3ccno3)[C@H]2C1 (some centres not stated) | inactive
18 | COC1=CC2C3Cc4ccc(OC)c(O)c4C2(CCN3C)CC1=O (configuration not stated) | inactive
19 | COc1cc2c(cc1OC)C1CC(=O)C(CC(C)C)CN1CC2 (configuration not stated) | active
20 | Cc1cc(O)ccc1Cl | active
21 | Clc1cc2c(cc1Cl)Oc1cc(Cl)c(Cl)cc1O2 | inactive
22 | CN(C)C(=O)[C@]1(Cc2ccccc2CN=[N+]=[N-])N=C(c2ccc(OCCCO)cc2)O[C@@H]1c1ccccc1N=[N+]=[N-] | inactive

Row | Compound | cytotoxicity call
23 | COc1cc2c3cc1Oc1c(OC)c(OC)cc4c1[C@@H](Cc1cccc(c1)Oc1ccc(c(O)c1)C[C@@H]3N(C)CC2)N(C)CC4 | inactive
24 | CC1=NCCc2c1[nH]c1cc(O)ccc21.Cl.O.O | active
25 | Nc1ncnc2c1ncn2CCOCP(=O)(O)O | inactive
26 | CC(C)C12CN3CCN(CC(C3)C1=O)C2 | inactive
27 | CC1(C)OCC2(CNC2)CO1 | inactive
28 | Cc1cc(C(=O)N2CC[C@H]3[C@@H]2CCN3C)no1 | inactive
29 | Cc1o[nH]c(=O)c1C[C@@H](N)C(=O)O | inactive
30 | CC(=O)O[C@H]1C[C@@H](OC(C)=O)C(C)(C)[C@@H]2C[C@@H](OC(C)=O)[C@]3(C)[C@H](CC[C@@]4(C)[C@H](c5ccoc5)C[C@H]5O[C@@]534)[C@@]12C | inactive
31 | C=CC=CCC1=C(C)C(OC(=O)C2C(C=C(C)C)C2(C)C)CC1=O (configuration not stated) | inactive
32 | CCn1nnnc1N | inactive
33 | Cc1cc(O)c2c(=O)c3c(O)cc(O)c4c5c(O)cc(O)c6c(=O)c7c(O)cc(C)c8c1c2c(c34)c(c78)c65 | active
34 | CC(=C1C(=O)NC(=O)NC1=O)c1ccc(N)cc1 | inactive
35 | CCN(CC)C(=O)C1=NO[C@]2(CCNC2)C1 | inactive
36 | N[C@H]1CCN(c2cccnc2)C1 | inactive
37 | O=C(Cc1ccccc1)c1ccccc1 | inactive
38 | NCC[C@H]1COc2ccccc2O1 | inactive
39 | NCCc1c[nH]c2ccccc12 | inactive
40 | CCN(Cc1ccc(Cl)nc1)C(=C[N+](=O)[O-])NC | inactive
41 | NCCc1ccc(O)cc1 [listing 2 of 2 here] | inactive
42 | Cc1cc(O[C@@H]2O[C@H](CO)[C@@H](O)[C@H](O)[C@H]2O)c2c3c(c(=O)oc2c1)CCC3 | inactive
43 | C[C@H]1CN([C@@H](C)CO)C(=O)c2c(c3ccccc3n2C)-c2ccccc2CO[C@@H]1CN(C)C(=O)Oc1ccccc1 | inactive
44 | N#CCCN.O=C(O)C=CC(=O)O | inactive

Row | Compound | cytotoxicity call
45 | O=C1NC(=O)C(=C[C@@H]2CC=CCC2)C(=O)N1 | inactive
46 | CNCC(O)c1ccc(O)cc1.CNCC(O)c1ccc(O)cc1.O=C(O)C(O)C(O)C(=O)O (configuration not stated) | inactive
47 | C[C@@]1(O)[C@H](O)[C@@H](CO)O[C@H]1n1ccc2c(N)ncnc21 | inactive
48 | C[C@@H]1CN([C@@H](C)CO)C(=O)CCCn2nncc2CO[C@H]1CN(C)C(=O)Oc1ccc2ccccc2c1 | inactive
49 | [N-]=[N+]=NCc1ccccc1C[C@@]1(C(=O)NCCN2CCOCC2)N=C(c2ccc(OCCCO)cc2)O[C@@H]1c1ccccc1N=[N+]=[N-] | active
50 | CSC1=NN1c1cc(C)nc(N)n1 | inactive
51 | O=C1CO[C@H]2CNC[C@@H]2N1CC1CCCC1 | inactive
52 | CNCc1cccnc1 | active
53 | C[C@H]1O[C@H](C[N+](C)(C)C)C[C@@H]1O | inactive
54 | [N-]=[N+]=NCc1ccccc1C[C@]1(C(=O)NCc2ccccc2)N=C(c2ccc(OCCCO)cc2)O[C@H]1c1ccccc1N=[N+]=[N-] | active
55 | CN1CC2(CNC2)OCCS1(=O)=O | inactive
56 | CC(N)C(O)c1ccc(O)c(O)c1 (configuration not stated) | inactive
57 | CS(=O)(=O)c1ccc(C(=O)C2C(=O)CCCC2=O)c([N+](=O)[O-])c1 | inactive
58 | CC(C)[C@H]1CN2CCC[C@H]2[C@@]2(O)O[C@](CC(=O)[C@@H]3C=C4c5cccc6[nH]cc(c56)C[C@H]4N(C)C3)(C(C)C)C(=O)N12 | inactive
59 | CCC1(O)CC(O)c2c(cc3c(c2O)C(=O)c2c(O)ccc(O)c2C3=O)C1C(=O)OC (configuration not stated) | inactive
60 | CC(C)(C)[C@@]1(O)C[C@H]2OC(=O)C[C@]23C(=O)O[C@H]2OC(=O)[C@@H](O)[C@]231 | inactive
61 | Cc1ccc2c(CCN)c(C)n(C)c2c1 | active
62 | CCN1C[C@]2(C)CC[C@H](O)[C@@]34[C@@H]5C[C@H]6[C@H](O)[C@@H]5[C@](O)(C[C@@H]6OC)[C@](O)([C@@H](OC)[C@H]23)[C@@H]14 | inactive
63 | CN[C@@H]1[C@@H](O)[C@@H](O[C@@H]2[C@@H](O)[C@H](O[C@H]3O[C@H](CN)CC[C@H]3N)[C@@H](N)C[C@H]2N)OC[C@]1(C)O.CN[C@@H]1[C@@H](O)[C@@H](O[C@@H]2[C@@H](O)[C@H](O[C@H]3O[C@H]([C@@H](C)N)CC[C@H]3N)[C@@H](N)C[C@H]2N)OC[C@]1(C)O.CN[C@@H]1[C@@H](O)[C@@H](O[C@@H]2[C@@H](O)[C@H](O[C@H]3O[C@H]([C@@H](C)NC)CC[C@H]3N)[C@@H](N)C[C@H]2N)OC[C@]1(C)O | inactive
64 | C/C(=C\[C@@H](N)C(=O)O)CP(=O)(O)O | inactive
65 | Cc1cc2c(C(C)C)c(O)c(O)c(C=O)c2c(O)c1-c1c(C)cc2c(C(C)C)c(O)c(O)c(C=O)c2c1O [listing 1 of 2 here] | inactive
66 | CN1C(=O)NC(=O)/C(=C\C=C\c2ccco2)C1=O | inactive

Row | Compound | cytotoxicity call
67 | CN(C)[C@@H]1C(=O)[C@H](C(N)=O)C(=O)[C@@]2(O)C(=O)[C@@H]3C(=O)c4c(O)cccc4[C@@](C)(O)[C@H]3C[C@@H]12 | inactive
68 | CC(=O)OCC1=C2C(=O)[O][Zn][O]C(=O)[C@@H](N)CCCC(=O)N[C@@H]3C(=O)N2[C@@H]3SC1 | inactive
69 | C[N+](C)(C)CCCl | inactive
70 | Cc1cc2c(C(C)C)c(O)c(O)c(C=O)c2c(O)c1-c1c(C)cc2c(C(C)C)c(O)c(O)c(C=O)c2c1O [listing 2 of 2 here] | active
71 | COC(=O)NC(=S)Nc1ccccc1NC(=S)NC(=O)OC | active
72 | CCOP(=S)(OCC)SCSP(=S)(OCC)OCC | inactive
73 | COc1ccc(OC(=O)N(C)C[C@@H]2OCc3ccccc3-c3c(n(C)c4ccccc34)C(=O)N([C@H](C)CO)C[C@H]2C)cc1 | inactive
74 | Cc1[nH]c2ccc(O)cc2c1CCN | inactive
75 | NC1=NC(=O)C2(CCNCC2)N1 | inactive
76 | O=C(CCCN1CCC2(CC1)C(=O)N(Cc1cccc(F)c1)CN2c1ccccc1)c1ccc(F)cc1 | active
77 | O=c1ccc(=O)[nH][nH]1 | inactive
78 | COCCCNC(=O)[C@@]1(Cc2ccccc2CN=[N+]=[N-])N=C(c2ccc(OCCCO)cc2)O[C@H]1c1ccccc1N=[N+]=[N-] | inactive
79 | CC(C)[C@H]1CNC(=O)C1 | inactive
80 | C=CCC1(O)CCC2C3CCC4=CCCCC4C3CCC21C (configuration not stated) | inactive
81 | O=C(O)C(Cl)Cl.[NaH] | inactive
82 | CNC(=O)Oc1ccc2c(c1)C1(C)CCN(C)C1N2C (configuration not stated) | active
83 | CC(C)(O)/C=C/C(=O)[C@](C)(O)[C@H]1[C@H](O)C[C@@]2(C)[C@H]3CC=C4[C@@H](CC(=O)C(=O)C4(C)C)[C@]3(C)C(=O)C[C@]12C | active
84 | N=C(N)NO | inactive
85 | N/N=C(/N)NO | inactive
86 | COc1ccc(OC(=O)N(C)C[C@H]2OCc3ccccc3-c3c(n(C)c4ccccc34)C(=O)N([C@@H](C)CO)C[C@@H]2C)cc1 | inactive
87 | CCC(CO)NC(=O)C1C=C2c3cccc4c3c(cn4C)CC2N(C)C1.O=C(O)C=CC(=O)O (configuration not stated) | inactive
88 | CC(C)[C@@]1(NC(=O)[C@@H]2C[C@@H]3c4cccc5[nH]cc(c45)C[C@H]3N(C)C2)O[C@@]2(O)[C@@H]3CCCN3C(=O)[C@H](Cc3ccccc3)N2C1=O | inactive

Row | Compound | cytotoxicity call
89 | C1CCC(NC2CCCCC2)CC1 | inactive
90 | O[C@H]1[C@H]2[C@H](O)CCCN2C[C@H]1O | inactive
91 | Cc1c(N)nc([C@H](CC(N)=O)NC[C@@H](N)C(N)=O)nc1C(=O)N[C@H](C(=O)N[C@@H](C)[C@H](O)[C@@H](C)C(=O)N[C@@H](C(=O)NCCc1nc(-c2nc(C(=O)NCCC[S+](C)C)cs2)cs1)[C@@H](C)O)[C@@H](O[C@H]1O[C@H](CO)[C@H](O)[C@@H](O)[C@H]1O[C@H]1O[C@H](CO)[C@@H](O)[C@H](OC(N)=O)[C@@H]1O)c1c[nH]cn1 | inactive
92 | C[N+](C)(C)CCCCCCCCCC[N+](C)(C)C.[Br-].[Br-] | inactive
93 | CN(C)C(=O)[C@@]1(Cc2ccccc2N=[N+]=[N-])N=C(c2ccc(OCCCO)cc2)O[C@H]1c1ccccc1N=[N+]=[N-] | inactive
94 | CC(=O)c1c(O)cc(C)oc1=O | inactive
95 | CN1[C@@H]2CC[C@H]1C[C@H](O)C2 | inactive
96 | CNC(=O)[C@H]1C[C@H]2CN(CC3CC3)C[C@H]1O2 | inactive
97 | C=C(CCCCCCCCCCCCCCCC)OOC[C@@H](COP(=O)(ON)O[C@@H]1[C@H](O)[C@H](O)[C@@H](OP(=O)(O)ON)[C@H](OP(=O)(O)ON)[C@H]1O)OOC(=C)CC/C=C/C/C=C/C/C=C/C/C=C/CCCCC (some centres not stated) | active
98 | NCCc1ccc(O)cc1 [listing 1 of 2 here] | inactive
99 | O=C(C1CCCC1)N1C[C@@H]2CCNC[C@@H]21 | inactive
100 | Cn1cnc(CCN)c1 | inactive
101 | CCCCCC1C(=O)OC(C)C(NC(=O)c2cccc(NC=O)c2O)C(=O)OC(C)C1OC(=O)CC(C)C (configuration not stated) [ANTIMYCIN A (A1 shown) ] | active
102 | CC(=O)Nc1ccc(Cl)cc1C | inactive
103 | CN1C(=O)[C@@]23C[C@]4([C@@]56C[C@]78SS[C@](CO)(C(=O)N7[C@@H]5Nc5ccccc56)N(C)C8=O)c5ccccc5N[C@H]4N2C(=O)[C@@]1(CO)SS3 | active
104 | OCc1ccco1 | inactive
105 | O=[N+]([O-])OC1COC2C(O)COC12 (configuration not stated) | inactive
106 | NC1Cc2ccccc2C1 | inactive
107 | Cc1ccc(N=CN(C)C=Nc2ccc(C)cc2C)c(C)c1 | inactive
